We go through 40 compounds from PubChem BioAssay (NCI).

Compounds without any hit were thinned out: in the full panel of roughly 83,000, 20% have a hit.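 The endpoint reported here, percent growth, reads 100 for growth as untreated, 0 for no net growth and -100 for all cells dead.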 The source made the active and inactive calls. Rule for the calls: active = growth percent below 10; inactive = the rest.

The test system of this experiment is MDA-MB-468 breast. Description: NCI-60 one-dose screen, 48 h (100 = growth as untreated, 0 = no growth, -100 = all killed). Particulars: 10 µM unless noted.
For the compound `NC(=O)c1c(OCc2c(F)cc(Br)cc2F)nsc1NC(=O)NCCCCN1CCCC1`, the growth is -57.8% (active). With `N#Cc1c(NC(=O)c2ccccc2)sc2c1CCC(=O)C2` the figure was -9.47% (active); with `COC(=O)c1c2c(c(C)[n+]([O-])c1C)C(=O)C=C(NCc1ccc(OC)cc1)C2=O`, -61% (active); with `CN(C)Cc1cc(C(C)(C)C)cc(Br)c1O`, 90.2% (inactive). As for `COc1ccc(/C=C\c2cc(OC)c(OC)c(OC)c2)cc1OC(=O)c1cccc(Cn2cc(CCOC(=O)c3cccc(Cn4nnc5c4C(=O)c4ccccc4C5=O)c3)nn2)c1`, the figure is 5.62% (active); as for `CCOC(=O)C(CC(=O)O)=C(C(=O)OCC)C(=O)OCC`, 97.1% (inactive); as for `COC(=O)c1ccc2cc(OC)c(OC)cc2c1`, 98.6% (inactive). As for `c1ccc2c(Nc3cccc4ccccc34)cccc2c1`, the figure is 61.8% (inactive); as for `O=C(CCCCC(=O)N/N=C\c1ccccc1O)N/N=C\c1ccccc1O`, 22.4% (inactive); as for `O=C(Nc1nc2ccc(O)cc2s1)c1cccc(C(F)(F)F)c1`, 84.6% (inactive). For the compound `CC1(O)CCC(Nc2cc(-c3ccc(C(F)(F)F)cc3)c(C#N)c3nc4ccccc4n23)CC1` (stereo not given), the growth is 86.8% (inactive). `C=C1CCC2C(C)(CO)C(O)CCC2(C)C1C/C=C1/C(=O)OCC1Oc1ccccc1C` (stereo not given): the growth is 60% (inactive). As for `Cc1cc2nc3c4cc(N)ccc4n(CCN(C)C)c3nc2cc1C`, the figure is -5.6% (active); as for `Cc1ccc(-n2cc(/C=C/C(=O)c3ccc(O)cc3)c(-c3ccc(S(C)(=O)=O)cc3)n2)cc1`, 93.8% (inactive). As for `CCOC(=O)C(C#N)C1CCCCC1` (stereo not given), the figure is 124% (inactive).

Regarding `COC(=O)C[Se]C(=O)Cc1c(C)n(C(=O)c2ccc(Cl)cc2)c2ccc(OC)cc12`, the growth is -18.4% (active). As for `CCOC(=O)C1=C(NC)OCC1=O`, the figure is 90.7% (inactive). As for `CCCN1C2CCC1/C(=C\c1ccc(OC)cc1)C(=O)/C2=C/c1ccc(OC)cc1`, the figure is 55.9% (inactive); as for `O=C(NCCNc1nccc(Nc2ccc(S(=O)(=O)Nc3ccccn3)cc2)n1)c1cccc([N+](=O)[O-])c1`, 105% (inactive).

In the case of `COc1ccc2[nH]c(C(=O)OCc3ccc4c(Br)cc(Br)c(O)c4n3)cc2c1`, the growth was -77.4% (active). As for `Cc1nc2ccc(C(=O)NCc3cc(C(=O)O)c(C)o3)cc2nc1C`, the figure is 98.7% (inactive); as for `CCCCCCCCNc1cccc2c1C(=O)c1ccccc1C2=O`, 95.4% (inactive). Take `NC(=O)NCC1CCCCC1`: the growth is 98% (inactive). Turning to `Cc1ccc(C(=O)/C(=C/c2ccc([N+](=O)[O-])cc2)S(=O)Cc2ccccc2)cc1` (stereo not given), the growth was -54.1% (active).

`CN1CCN(Cc2ccc(NC(=O)c3[nH]ncc3Nc3ncnc4sccc34)cc2)CC1`: the growth was 15.8% (inactive). Take `CC(=O)C1=NN(c2ccc(Cl)cc2)C(=O)CN1C`: the growth was 102% (inactive).

Consider `CNc1ccccc1C(=O)N/N=C/C=C/c1ccccc1`, for which the growth was 19.8% (inactive). Consider `CCN(C(=O)c1ccc2c3c(cccc13)C=C2)c1ccccc1`, for which the growth is 84.3% (inactive).

As to `CCCCOc1nc2ccc(Cl)cc2cc1/C=C/C(=O)/C=C/c1ccc(Cl)cc1`, the growth is 79.5% (inactive).

On to `O=C1CCC(C(=O)NN(c2ccccc2)c2ccccc2)N1` (stereo not given), for which the growth was 94.5% (inactive). As for `CCNc1nc(N2CC(=O)Nc3cc(OC)ccc32)c2ccccc2n1`, the figure is 1.34% (active); as for `CN(C)c1ccc(-c2cc(-c3ccc(Nc4nc(Nc5ccccc5)nc(Nc5ccc(Cl)cc5)n4)cc3)nc(N)n2)cc1`, 74.3% (inactive); as for `C=C1C(=O)O[C@H]2[C@H]1CC/C(C=Nc1c(N)cc(F)cc1Br)=C\CC[C@@]1(C)O[C@@H]21`, 44% (inactive).

As to `Nc1ccc2c(c1)C(=O)NC2=O`, the growth is 75.4% (inactive). With `CCN(CC)c1ccc2cc(C(Nc3ccc(Br)c(C(F)(F)F)c3)c3nnnn3C(C)(C)C)c(=O)oc2c1` (stereo not given) the figure was 118% (inactive); with `COc1cc2cc(Oc3ccc(NC(=O)Nc4cccc(C(F)(F)F)c4)cc3)c(C)nc2cc1OC`, -32.5% (active); with `CCCCCC(=C/c1ccccc1)/C=N/N=C(N)N`, -87.4% (active). `c1csc(C2=NN3C(C2)c2ccccc2OC3c2ccncc2)c1` (stereo not given): the growth is 103% (inactive).

For the compound `Cc1ccc2nc(Cl)c(Cn3nnnc3SCc3ccccc3)cc2c1`, the growth was 90.4% (inactive). With `CC(C)(C)c1nn(-c2ccccc2)c2c1C(=O)CSC(c1ccccc1Cl)N2` (stereo not given) the figure was 19.8% (inactive).
